# Source: PubChem BioAssay
# Sampled rows, rich in hits. Any-hit rate of the full collection: about 21%.
# NS1 function inh = blocks influenza NS1 protein function; 270,000 compounds, 0.4% hits; Potency, µM (series often up to 46.1 µM); calls by dose curve; note: actives are rising curves; nearly all actives have a fitted effect of over 50% in size
#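 In this qHTS, NS1 from influenza A is expressed in budding yeast, where it slows growth. Cells are switched from glucose to 2% galactose medium (pH 6.0, -URA), treated with compound, and growth recovery is read at OD600.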
# Cycloheximide cs = counter-screen for Shiga toxin inhibitors: cycloheximide protein synthesis inhibition; AID 2314; max response, %; 300,000 compounds, 12% hits; cell reporter, cycloheximide protein synthesis inhibition counterscreen; in the data active = max response mostly above about 13%, no sharp cut-off; inactive = mostly below about 14%; note: read at 38.3 µM for the half of the compounds with a filed dose
# Pf growth 96h = P. falciparum growth inhibition at 96 hour, primary screen for plastid delayed-death inhibitors. P. falciparum luciferase reporter growth, 96 h. Potency, µM (top dose mostly 28.7 µM), actives largely listed as inhibitors. 320,000 compounds, 6.9% hits. AID 504834
#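 Two-generation exposure (96 h) targets delayed-death phenotype. Reporter parasites carrying integrated firefly luciferase, in red cells at 2% hematocrit and 0.05% parasitemia final, kept at 37 C, 5% CO2; luminescence loss indicates inhibition.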
# Pf growth 48h = inhibits P. falciparum growth in the first generation, 48 h | P. falciparum luciferase growth in erythrocytes, 48 h | Potency, µM (series often up to 28.7 µM), actives largely listed as inhibitors | 310,000 compounds, 5.9% hits | AID 504832
#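 Read-out is firefly luciferase luminescence from an integrated reporter in P. falciparum, so falling signal marks reduced parasite growth. Infected erythrocytes were at 2% hematocrit and 0.1% parasitemia (final) in Albumax-supplemented RPMI 1640.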
# Shiga toxin inh = blocks Shiga toxin action in Vero cells; Vero cells, Shiga toxin protein synthesis inhibition reporter; 290,000 compounds, 9.2% hits; AID 2315; inhibition, % at 38.7 µM; in the data active = inhibition mostly above about 28%, no sharp cut-off; inactive = mostly below about 43%
# A number is an active result; 0 = inactive; ? = inconclusive; - = no result shown; [ ] = dose if it differs, or a comment. Unless noted, calls come from the whole dose curve; as a rule, active = well fitted inhibition curve with a large enough effect; inconclusive = small, poorly fitted or top-dose-only effect, or another doubt; inactive = no such curve, though single readings can be large or run the other way.
SMILES,NS1 function inh,Cycloheximide cs,Pf growth 96h,Pf growth 48h,Shiga toxin inh
Cc1ccc(/C=N/N2C(=O)c3ccccc3NC2c2ccc(C)cc2)cc1 (stereo unspecified),0,81.7,0,0,95.6
O=S(=O)(c1cc(F)ccc1F)N1CCN(c2ncccn2)CC1,0,0,0,0,0
Cc1ccc(NC(=O)C2CCN(C(=O)OC(C)(C)C)CC2)cc1S(=O)(=O)N1CCCCC1,-,-,?,13.1µM,-
COc1ccc(Oc2ncccc2[N+](=O)[O-])cc1,0,0,12µM,?,0
C/C(=N/OCC(=O)NCCCCCCNC(=O)CO/N=C(/C)c1cccs1)c1cccs1,0,0,?,0,0
O=C(COc1ccccc1Cl)Nc1nc(-c2cccs2)cs1,0,0,0,0,0
COc1cccc(-c2nc(COc3ccc(Cl)cc3Cl)no2)c1,0,13.8,0,0,0
CC(C)=N[C@H](C(=O)O)C(C)(C)S,0,-,-,-,-
CC(Sc1nnc(N)s1)c1ccccc1Cl (stereo unspecified),0,0,0,-,0
O=C(NCc1ccc2c(c1)OCO2)C(=O)NCC1OCCCN1S(=O)(=O)c1cc(F)ccc1F (stereo unspecified),0,0,0,0,0
S=C(Nc1ccc2snnc2c1)N1CCN(c2ccccn2)CC1,0,0,0,-,0
CCOc1cc(-c2nc(-c3ccccc3OC)no2)cc(OCC)c1OCC,0,0,-,0,0
O=C(O)c1ccc(NS(=O)(=O)c2cccc(S(=O)(=O)c3ccc(Cl)c(Cl)c3)c2)cc1,0,0,0,0,0
O=C(C1CCN(S(=O)(=O)c2ccc(F)cc2)CC1)N1CC=C(c2ccccc2)CC1,0,0,0,10.4µM,0
CCCCN(C)CC(O)Cn1cc(/C=C/C(=O)c2cccs2)c2ccccc21 (stereo unspecified),0,0,4.1µM,8.3µM,0
COc1cc(C(=O)NCC(c2ccc(F)cc2)N2CCOCC2)ccc1OCc1ccccc1Cl (stereo unspecified),-,-,9.28µM,5.22µM,-
COc1cc(O)c2c(=O)c(-c3ccc(O[C@@H]4O[C@H](CO)[C@@H](O)[C@H](O)[C@H]4O)cc3)coc2c1,0,39.1,0,0,111.3
COc1ncc(-c2ccc3c(c2)S(=O)(=O)c2cccc(C(=O)O)c2C3=O)cn1,-,-,0,0,-
O=C(NCCCN1CCOCC1)c1cc(-c2ccc(Br)cc2)on1,0,0,?,0,0
Cc1ccccc1C(=O)Nc1ccc(S(=O)(=O)N2CCCC2)cc1,0,0,0,0,0
O=c1cc(-c2ccc(O)c(O)c2)oc2cc(O[C@@H]3O[C@H](CO)[C@@H](O)[C@H](O)[C@H]3O)cc(O)c12,-,0,-,-,0
CCC(C)(C)C1CCC(NC(=O)c2ccc(S(=O)(=O)N3CCOCC3)cc2)CC1 (stereo unspecified),-,-,15µM,10µM,-
c1ccn2cc(CSC3=NCCS3)nc2c1,0,29,0,-,121
Cc1ccc(NC(=O)C2CCCN2C(=O)NC2CCCCC2)cc1F (stereo unspecified),0,0,0,0,0
COc1ccc2nc(C)cc(SCC(=O)N/N=C/c3ccccc3)c2c1,0,0,4.15µM,0,0
SMILES,NS1 function inh,Cycloheximide cs,Pf growth 96h,Pf growth 48h,Shiga toxin inh
CCCCCCC1C(C#N)=C(N)OC2=C1C(=O)CC(C)(C)C2 (stereo unspecified),0,0,0,0,0
Cc1ccc(NS(=O)(=O)c2ccc3c(c2)oc(=O)n3C)cc1,0,0,2.62µM,0,0
O=C(Nc1cccc(Cl)c1Cl)C1CCN(C(=O)c2cccs2)CC1,0,0,0,0,0
CCCNC(=O)C1CCN(S(=O)(=O)c2ccc(Br)cc2)CC1,?,0,0,4.65µM,0
CSC(N)=NCCC[C@H](N)C(=O)O,0,-,-,-,-
CCCCN(C)CC(O)Cn1cc(/C=C/C(=O)c2ccc(OCC)cc2)c2ccccc21 (stereo unspecified),0,0,?,5.2µM,0
O=c1[nH]c(O)c(C=Nc2ccccc2[N+](=O)[O-])c(=O)[nH]1,-,0,0,0,0
Fc1ccc(-n2nnc(-c3ccccc3Cl)n2)cc1,0,0,?,0,0
COC(=O)c1cnn2c3c(c(C)nc12)CCCC3,0,59.2,0.928µM,0,73.4
O=C(CSc1nc2ccc(Nc3nc(N4CCOCC4)nc(N4CCOCC4)n3)cc2s1)Nc1ccccc1Cl,0,0,2.62µM,11.7µM,0
COc1ccc(-c2ccc(-c3noc(-c4ccccc4)n3)c(OC)n2)cc1,?,0,0[5.75 µM],0,0
O=C(Nc1ccc(-c2nc3cc(NC(=O)c4cccs4)ccc3o2)cc1)c1cccs1,0,0,?,0,0
Cc1cc(C)c2c(N)c(C(=O)NC3CC3)sc2n1,0,0,?,0,0
CC(=O)NCCC(=O)N1CCc2c([nH]c3ccccc23)C1c1cccc(C)c1 (stereo unspecified),0,18.7,?,0,0
